Pf Dd2 inh – blocks in vitro growth of P. falciparum Dd2; P. falciparum Dd2 growth, SYBR Green, 72 h; Potency, µM (series often up to 28.9 µM), for the others: at the highest dose activity, negative = inhibition, actives largely listed as inhibitors; 120,000 compounds, 4.3% hits; AID 1347417; active means well fitted inhibition curve with a large enough effect;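 further: plate controls were DMSO vehicle for no effect and reference drug for full effect; nearly all actives have a fitted effect of over 65% in size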
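Infected erythrocytes (Dd2, 0.3% parasitemia, 2.5% hematocrit final) are added to compound in RPMI-1640/Albumax II medium, grown 72 h at 37C in low oxygen, then lysed with saponin/Triton-X containing SYBR Green and read by fluorescence.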
Active calls of the source: *; i = inactive; [ ] = dose if it differs, or a comment. The sample as a whole holds a higher share of hits than the screen did. Potency means the concentration at half of the fitted maximal effect.

SMILES	Pf Dd2 inh
O=C(OCC1CCCO1)c1ccc2c(c1)N(Cc1ccccc1Cl)C(=O)c1ccccc1S2(=O)=O (configuration not stated)	8.9µM*
O=C(NC1CCN(C(=O)N2CC3CC(C2)[C@H]2CCCC(=O)N2C3)CC1)C1CCOCC1 (some centres not stated)	-12%
Cc1ccc(-c2cn[nH]c2C2CCCN(Cc3cn(CCO)nc3C)C2)cc1 (configuration not stated)	i
O=[S+]([O-])(c1ccc(Br)cc1)c1nnn2c1nc(N1CCC(F)CC1)c1ccccc12	-11%
CCN1C(=O)C2(CCN(S(=O)(=O)c3cccs3)CC2)c2ccccc21	46%
COc1ccc(C2=NOC3(CCCN(C(=O)C4CCCCC4)C3)C2)cc1 (configuration not stated)	-17%
CC(C)CNC(=O)CC1Sc2ncccc2N(CC(C)C)C1=O (configuration not stated)	i
Cc1cc(C(=O)N[C@H](C)c2c(-c3ccc(F)cc3)noc2C(=O)O)c(C)o1	13%[44.1 µM]
Cc1ccc2nc(-c3ccc(C)s3)c(Nc3ccc4c(c3)OCCO4)n2c1	15%
CC(C)CN1CCCC(c2nc3ccc(F)cc3c(=O)[nH]2)C1 (configuration not stated)	5µM*
COCCN1CCC(N2CCN(C(=O)C3CCCCC3)CC2)C1=O (configuration not stated)	-13%
COc1cc2c(cc1OC)C(CNC(=O)CC(C)C)N(C(=O)NC(C)C)CC2 (configuration not stated)	i
O=C(Nc1cc(Cl)cc(Cl)c1)N1CCCC1c1nncn1C1CCCC1 (configuration not stated)	11µM*
CC1(C)[C@H]2CC[C@@H](CNC(=O)c3cccnc3)[C@@H]1C2	-6%[44.1 µM]
O=C(Nc1ccc2ncnc(N3CCCC3)c2c1)c1ccc(OC(F)(F)F)cc1	-20%
O=C(c1ccccc1)N1CCC(n2cc(-c3nc(-c4ccccc4)no3)nn2)C1 (configuration not stated)	0%
O=C(C[C@@H]1CCNC[C@@H]1Cc1cc(CC2CCCCC2)on1)NCc1ccco1	i
COCCNC(=O)c1nc(-c2ccccc2OC)c2cnccn12	-8%[44.1 µM]
O=C(c1cnc(Nc2ccccc2)nc1)N1CC[C@H](CO)[C@@H](O)C1	7%
CCC1=C(C(=O)OC)C(c2ccccc2)N2C(CC(=O)N3CCOCC3)=CSC2=N1 (configuration not stated)	i
COc1ccc(Br)c(C(=O)N[C@@H]2C=C(C(=O)N[C@H](CC(C)C)C(N)=O)C[C@@H](O)[C@@H]2O)c1	-16%
COc1ccc(N2CC(C(=O)N3CCN(Cc4ccccc4)CC3)NC2=O)cc1 (configuration not stated)	15%
COc1ccc(N2CCN(C(=O)Nc3nc(C)ns3)CC2(C)C)cc1	-3%
CCc1ccc(NC(=O)c2ccc(F)c(S(=O)(=O)N(C)C3CCCCC3)c2)cc1	11µM*
COc1ccc(-c2noc(CCC(=O)Nc3ccc(C(F)(F)F)cc3)n2)cc1	-16%
SMILES	Pf Dd2 inh
CCn1cc(C(=O)N2CCN(c3ccccc3OC)CC2)c2cc(OC)c(OC)cc2c1=O	-9%
COc1cc(NC(=O)CC2CCCN(c3cnn(C)c(=O)c3)C2)cc(OC)c1 (configuration not stated)	i
COCCN1Cc2ccc(NCc3ccccc3)nc2C(C)(C(=O)NCc2ccccc2)C1 (configuration not stated)	-26%
COc1ccc(NC(=O)N2CCC(Oc3ncccc3C(=O)N(C)C)C2)c(OC)c1 (configuration not stated)	i
CC(C)c1ccc(Nc2c(-c3ccccn3)nc3ccccn23)cc1	4.5µM*
CN(Cc1noc(C2CCCC2)n1)C(=O)Cn1ncc2ccccc2c1=O	-16%
CN(Cc1ccccn1)c1ccc(-c2nc(Cc3ccc(F)cc3)no2)cn1	-27%
COCCNC(=O)Cc1ccc(N(Cc2ccc(C)cc2)C(=O)c2ccco2)cc1	5.6µM*
CC1CCc2c(sc(NC(=O)c3ccccc3)c2C(=O)Nc2ccccc2)C1 (configuration not stated)	13µM*
Fc1ccc(CN2Cc3[nH]cnc3C[C@H]2c2nc(-c3ccc(Cl)cc3)no2)cc1	-2%[44.1 µM]
Cc1cccc(NC(c2cccc(Cl)c2)c2ccc3cccnc3c2O)n1 (configuration not stated)	2.5µM*
CC[C@H]1CN(C(C)=O)CC[C@H]1CC(=O)NC1CC1	i
Cc1cccc(-c2noc([C@@H]3Cc4nc[nH]c4CN3C(=O)C3CCCCC3)n2)c1	-12%[44.1 µM]
CCCCc1ccc(C(=O)Nc2ccc3nc(N4CCN(CC)CC4)cc(C)c3c2)cc1	4.5µM*
CCN1c2cc(C(=O)NCc3ccccc3Br)ccc2C(=O)N2CCCCC21 (configuration not stated)	i
Cc1ccc(SCC(=O)Nc2ccc3oc(-c4cccc(C)c4)nc3c2)cc1	-4%
O=C(NCCCn1nnc2ccccc21)C1NCCc2[nH]cnc21 (configuration not stated)	-19%
Cc1csc(NC(=O)c2nc(C(O)c3ccccc3)oc2C)n1 (configuration not stated)	i
Cn1cc(-c2cn(C)c(=O)n3cc(COc4ccc(Cl)cc4)nc23)cn1	i
Cc1cc(CN2CCC3(CC2)CCN(C(=O)c2ccco2)CC3CO)on1 (configuration not stated)	1%
CN1C[C@H](O)C[C@H]1c1nnc2n1CCN(C(=O)C1CCC1)CC2	1%
O=C(N[C@@H]1CN(C(=O)Cn2c(=O)oc3ccccc32)CC[C@@H]1CO)C1CC1	11%
Cc1noc(C)c1S(=O)(=O)N1CC(N(CC(C)C)C2CCOCC2)C1	-25%
O=C(c1cc(F)ccc1F)N1CC2CC(C1)[C@H]1CCCC(=O)N1C2 (some centres not stated)	-3%
CCCn1c(C)c(CC(=O)N2CCOCC2)c2c1CC(C)(C)CC2=O	-8%
SMILES	Pf Dd2 inh
COc1cc2nc(Nc3ccc(C)c(C)c3)nc(N)c2cc1OC	0.1µM*
COc1cccc(C(=O)NCCC2CCN(C(=O)Nc3cccc(C)c3)CC2)c1	i
COCC(=O)NC[C@H]1CCN(Cc2ccc3c(c2)CCO3)C[C@H]1N(C)C	-13%
COC(=O)c1ccc(NC(=O)Cn2c(C)cc3nc4n(c(=O)c32)CCCCC4)cc1	91%
Cc1ccc(S(=O)(=O)c2nnn3c2nc(NCc2ccccc2)c2sccc23)cc1	i
CC(=O)Nc1ccc(CN2CCC(c3nc4ccc(C)cc4c(=O)[nH]3)CC2)cc1	-11%
CN(Cc1ccccc1)C(=O)[C@@H]1CN(S(C)(=O)=O)C[C@H]1c1ccncc1	-10%
Cc1ccsc1C(=O)N1CCC2(CC1)NCCc1c2[nH]c2ccccc12	i
CCOc1ccc2nc(N3CCC(C(=O)Nc4ccc(Br)cc4F)CC3)sc2c1	-27%
Cc1cccc(Nc2nc(N)nc(CN3CC[C@@](O)(C4CCC4)[C@H](C)C3)n2)c1	8.9µM*
Cc1ccc(N2Cc3c(NCCO)ncnc3N(C)CC2=O)cc1	0%[44.1 µM]
Cc1nc2c(c(-c3ccc(Cl)cc3)n1)CN(C(=O)c1ccccc1)CC2	-7%
Cc1cccc(S(=O)(=O)c2cn(Cc3ccc(F)cc3)c3cc(N4CCOCC4)c(F)cc3c2=O)c1	6.3µM*
Cc1ccc2nc(-c3ccc(O)cc3)c(Nc3ccc4c(c3)OCCO4)n2c1	-5%
COc1ccc(Nc2n[nH]c(C(O)c3cccc(C(F)(F)F)c3)n2)cn1 (configuration not stated)	2%[44.1 µM]
N#Cc1cccc(C(=O)Nc2ccc([C@H]3OCC(=O)N(C4CCOCC4)[C@@H]3CO)cc2)c1	-24%
CCOC(=O)c1c(NC(=O)CSc2nc(-c3ccccc3)cc(C(F)(F)F)n2)sc(C)c1C	i
